# Results published in the supplement of paper PMC9399229.
# ± gives the standard deviation of the averaged measurements. Over roughly 1,900 compounds, “relative cell viability (CellTiter-Glo), compound alone” has its median near 1; the lowest 2% begin near 0.16. The sample as a whole holds a higher share of the lowest values than the screen did.
# System: Hep3B
# Test: relative cell viability (CellTiter-Glo), compound alone (fraction); higher = more viable cells (less growth inhibition)
# Details: cabozantinib 0 µM; 4 days
row,SMILES,relative cell viability
1,CCN(Cc1ccc(Cl)nc1)/C(=C/[N+](=O)[O-])NC [Nitenpyram],0.914 ± 0.12
2,COc1cc([C@@H]2c3cc4c(cc3[C@H](O)[C@H]3COC(=O)[C@@H]23)OCO4)cc(OC)c1OC [Picropodophyllin (PPP)],0.7418 ± 0.0018
3,"CN1CCc2cc3c(cc2C1C1OC(=O)c2c1ccc1c2OCO1)OCO3 (single isomer, unassigned; (+)) [(+)-Bicuculline]",1.1 ± 0.094
4,CCN1CCN(C(=O)Cc2ccc(Nc3ncc(F)c(Nc4ccc(C(=O)Nc5ccccc5Cl)cc4)n3)cc2)CC1 [Aurora A Inhibitor I],0.328 ± 0.1
5,CC(C)OC(=O)[C@H](C)N[P@](=O)(CO[C@H](C)Cn1cnc2c(N)ncnc21)Oc1ccccc1 [Tenofovir Alafenamide (GS-7340)],1.12 ± 0.17
6,c1ccc([C@@H]2C[C@H]2NC2CCNCC2)cc1,0.9895 ± 0.0065
7,CCOC(=O)c1cncn1[C@H](C)c1ccccc1 [Etomidate],1.24 ± 0.049
8,C[C@@H]1O[C@@H](O[C@H]2C[C@@H](O)[C@]3(CO)[C@H]4[C@H](O)C[C@]5(C)[C@@H](C6=CC(=O)OC6)CC[C@]5(O)[C@@H]4CC[C@]3(O)C2)[C@H](O)[C@H](O)[C@H]1O [Ouabain],0.103 ± 0.0012
9,CC(C)[C@]12O[C@H]1[C@@H]1O[C@]13[C@]1(O[C@H]1C[C@H]1C4=C(CC[C@@]13C)C(=O)OC4)[C@@H]2O [Triptolide (PG490)],0.179 ± 0.009
10,CCN1CC2(OC(=O)c3ccccc3NC(C)=O)CCC(OC)C34C1C(CC23)C1(O)CC(OC)C2CC4C1(O)C2OC (stereo not given) [Lappaconite HBr],0.984 ± 0.092
11,C[C@H]1CCC/C=C/[C@@H]2C[C@H](O)C[C@H]2[C@H](O)/C=C/C(=O)O1 [Brefeldin A],0.111 ± 0.0018
12,O=C1C=CC[C@@H]2[C@H]3CCCN4CCC[C@@H](CN12)[C@@H]34 [Sophocarpine],1.02 ± 0.17
13,[O-][n+]1ccccc1[S-].[O-][n+]1ccccc1[S-].[Zn+2] [Zinc Pyrithione],0.0193 ± 0.0014
14,CN1[C@@H]2CC(O)C[C@H]1[C@@H]1O[C@@H]12 (stereo not given in full) [Scopine],1.05 ± 0.1
15,CN1CCN(c2nc3ccccc3nc2Cl)CC1,1.13 ± 0.04
16,CCOc1ccccc1-n1c(C(C)N2CCN(C(=O)COc3ccc(Cl)cc3)CC2)nc2ccccc2c1=O (stereo not given) [Erastin],1.21 ± 0.063
17,COC(=O)C1=CCCN(C)C1 [Arecoline],1.02 ± 0.074
18,C[C@@H]1[C@H](O)[C@@H](C)/C=C/C=C/CC/C=C/C=C/C=C/C=C/[C@H](O[C@H]2O[C@@H](C)[C@H](O)[C@@H](N)[C@H]2O)C[C@@H]2O[C@](O)(C[C@@H](O)[C@H](O)CC[C@@H](O)C[C@@H](O)C[C@@H](O)CC(=O)O[C@H]1C)C[C@H](O)[C@H]2C(=O)O [Nystatin (Fungicidin)],1.06 ± 0.15
19,Cn1cc(C2=C(c3cn(C4CCN(Cc5ccccn5)CC4)c4ccccc34)C(=O)NC2=O)c2ccccc21,1.29 ± 0.031
20,O=c1[nH]c2ccc(Cl)cc2c(N[C@@H]2CN3CCC2CC3)c1-c1nc2ccccc2[nH]1,0.13 ± 0.018
